# In PubChem BioAssay AID504380 (National Center for Advancing Translational Sciences (NCATS), 2011):
# Calls of active or inactive are those of the source. No rule for the calls is given here.
# Test: RT-PCR Analysis of TSH-dependent transcripts in primary cultures of human thyrocytes
# Details: RT-PCR mRNA levels, 48 h; DIO2 mRNA change: measured here: DIO2 transcript; NIS mRNA change: measured here: NIS transcript, concentration not given here; TG mRNA change: concentration not given here; TPO mRNA change: measured here: TPO transcript, concentration not given here; TSHR mRNA change: measured here: TSHR transcript, concentration not given here
# Excerpt: TSH is an alpha/beta heterodimeric glycoprotein hormone secreted from the anterior pituitary gland which belongs to the glycoprotein hormone family. The actions of TSH are mediated by a seven-transmembrane receptor, which upon TSH binding couples preferentially to the G-alpha (s) protein (Gs), resulting in activation of adenylate cyclase and increase in cyclic adenosine 3', 5' monophosphate (cAMP). The TSH receptor (THSR) is mainly expressed in thyroid follicular cells and regulates their growth and function. This cell based assay was conducted on a TSHR transfected HEK 293 cell line, measuring cAMP stimulation using antibody-based Homogeneous Time Resolved Fluorescence (HTRF). Our goal is to identify small molecules that will inhibit (antagonize) the thyroid-stimulating hormone receptor (TSHR), a member of the 7 transmembrane-spanning receptor (7TMR) family of cell surface receptors. TSHR-mediated hyperthyroidism is important in thyroid pathology. The development of small molecule antagonists of TSHR may lead to therapeutic approaches for TSHR-mediated hyperthyroidism caused by constitutively activating mutations or stimulating auto-antibodies associated with Graves' disease. Graves' disease is the leading cause of hyperthyroidism and is caused by autoantibodies that stimulate TSHR (TsAbs) causing thyroid growth and unregulated overproduction of thyroid hormones and existing treatments have liabilities (agranulocytosis). In addition, TSHRs are known to be expressed in multiple extrathyroidal tissues including bone, brain, kidney, testis, fat and cells of the immune system but the role of the TSHR in these tissues is not clear. Therefore, TSHR antagonists/inverse agonists could be used as probes of extrathyroidal TSHR function. Finally, TSHR inverse agonists, which are a subclass of antagonists that inhibit agonist-independent (or basal or constitutive) TSHR signaling, could be used to inhibit TSH-independent signaling in patients with recurrent or metastatic thyroid cancer who are receiving thyroid hormone to suppress TSH. This assays looks for effects on TSH-dependent functions in primary human thyrocytes. Total RNA is purified using RNeasy Micro kits. RT-PCR is performed in 25-ul reactions using cDNA prepared from 100 ng or less of total RNA and Universal PCR Master Mix (Applied Biosystems). mRNA levels are measured using primers and probes from Applied Biosystems. Quantitative RT-PCR results are normalized to GAPDH to correct for differences in RNA input.
# Thyroid tissue samples were collected from normal thyroid tissue from patients undergoing total thyroidectomy for thyroid cancer at the National Institutes of Health Clinical Center. Surgical specimens were maintained in Hanks' balanced salt solution (HBSS) on ice, minced into small pieces, and digested with 3 mg/ml collagenase type IV (Life Technologies). Monodispersed cells were plated in 10 ml DMEM with 10% FBS in 10-cm tissue culture dishes and incubated at 37C in a humidified5%CO2 incubator, and after 24 h, the primary cultures of adherent thyroid cells were obtained. For determination of thyroglobulin (TG), thyroid peroxidase (TPO), TSHR, sodium iodide symporter (NIS), or deiodinase type 2 (DIO2) mRNAexpression, thyrocytes were seeded into 12-well plates at a density of 1 x 10^5 cells per well. The cells were incubated in DMEM with 2% FBS and 1 mM 3-isobutyl-1-methylxanthine (IBMX) for 48 h in the presence or absence of compound.
Structure (SMILES),TG mRNA change,TSHR mRNA change [%],TPO mRNA change [%],NIS mRNA change [%],DIO2 mRNA change [%]
COc1ccc(C2Nc3ccccc3C(=O)N2Cc2ccco2)cc1COc1c(C)cccc1C (stereo not given),-71% (active),-33,-40,-35,0
